Screens: PubChem, National Center for Advancing Translational Sciences (NCATS)
RE007 growth inh = qHTS Assay for Inhibitors of the HIV-1 protein Vpr; S. pombe RE007 Vpr strain, BacTiter-Glo ATP luminescence, 24 h; AID 651644, 2012; 360,000 tested, 0.21% active; Potency, µM (titrated, usually from 92.2 µM), without a hit: at the top dose activity change, negative = less growth, most hits filed as inhibitors; active = well fitted falling curve with a large enough effect; inconclusive = small, poorly fitted or top-dose-only effect; inactive = no such curve, though single readings can be large or run the other way; also: potency is read from the fitted curve at half-maximal effect; % is scaled to controls: 0 for no effect and ±100 for the full control effect; nearly all actives have a fitted effect of over 50% in size
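Fission yeast RE007 carrying one integrated HIV-1 vpr copy, seeded at OD 0.01 in PMG+AL medium with 23 nL pinned compound. Grown 24 h at 30 degrees; viability read by BacTiter-Glo luminescence after 5 min.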
TbPYK inhibitor = qHTS of Trypanosoma Brucei Inhibitors; pyruvate kinase (Trypanosoma brucei), Q57TT1; 410,000 tested, 0.12% active; TbPYK enzyme, Kinase-Glo Plus ATP luminescence, 45 min; Potency, µM (highest dose often 76.8 µM), inactives show at the highest dose activity, negative = inhibition, actives largely listed as inhibitors; also: potency is read from the fitted curve at half-maximal effect; % is scaled to controls: 0 for no effect and ±100 for the full control effect; nearly all actives have a fitted effect of over 50% in size
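Activity of T. brucei pyruvate kinase was followed by Kinase-Glo Plus luminescence after the enzyme reacted 45 min at room temperature with 130 uM ADP (final) and substrate. Test compounds were added before ADP at multiple concentrations.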
Cycloheximide cs = Cycloheximide Counterscreen for Small Molecule Inhibitors of Shiga Toxin | cell reporter, cycloheximide protein synthesis inhibition counterscreen | max response, % | 300,000 tested, 12% active; in the data active = max response mostly above about 13%, no sharp cut-off; inactive = mostly below about 14%; also: read at 38.3 µM for the half of the compounds with a filed dose; 0% is about no effect
LmPK inh = qHTS Assay for Inhibitors of Leishmania Mexicana Pyruvate Kinase (LmPK). AID 1721, 2009. 290,000 tested, 0.37% active. purified LmPK, Kinase-Glo ATP luminescence, 1 h. Potency, µM (doses to about 57.5 µM), inactives show at the top dose activity change, negative = inhibition, actives largely listed as inhibitors; also: potency is read from the fitted curve at half-maximal effect; % is scaled to controls: 0 for no effect and ±100 for the full control effect
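Screened at intermediate enzyme activity to detect both inhibitors and activators: LmPK at 0.1 nM, with a 0.5 nM enzyme column as activation reference. PEP 0.5 mM, ADP 0.1 mM; ATP detected by luminescence after 1 h.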
FBPA Giardia inh = qHTS Assay for Inhibitors of Fructose-1,6-bisphosphate Aldolase from Giardia Lamblia; Potency, µM (titrated, usually from 59.6 µM), for inactives: top-dose activity, negative = inhibition, usual class: inhibitors; 290,000 tested, 0.71% active; AID 2451, 2010; purified Giardia FBPA; A8B2U2; also: potency is read from the fitted curve at half-maximal effect; % is scaled to controls: 0 for no effect and ±100 for the full control effect; nearly all actives have a fitted effect of over 55% in size
Target sequence (A8B2U2 whole entry, looked up): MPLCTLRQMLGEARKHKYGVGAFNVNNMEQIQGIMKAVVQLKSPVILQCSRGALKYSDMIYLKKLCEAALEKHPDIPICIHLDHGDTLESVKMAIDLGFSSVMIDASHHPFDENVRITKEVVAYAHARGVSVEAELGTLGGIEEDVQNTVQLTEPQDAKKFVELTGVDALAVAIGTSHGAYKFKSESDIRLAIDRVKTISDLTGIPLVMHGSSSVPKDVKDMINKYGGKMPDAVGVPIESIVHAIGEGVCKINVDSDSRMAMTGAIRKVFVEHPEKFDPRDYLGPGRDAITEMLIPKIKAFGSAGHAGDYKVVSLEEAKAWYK
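40 nM FBPA preincubated 10 min at RT with compound (up to 57.5 uM final), then substrate plus GAPDH/TPI/NAD/arsenate coupling and diaphorase/resazurin added. Fluorescence read after 20 min at RT, 525/598 nm.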
Shiga toxin inh = A qHTS for Small Molecule Inhibitors of Shiga Toxin; Vero cells, Shiga toxin protein synthesis inhibition reporter; inhibition, % at 38.7 µM; 290,000 tested, 9.2% active; in the data active = inhibition mostly above about 28%, no sharp cut-off; inactive = mostly below about 43%; also: 0% is about no effect
* marks the source's active call; other numbers are inactive results; ? = inconclusive; . = no result shown. This excerpt belongs to a sample that is enriched for hits. Unless noted, calls follow the shape of the dose curve; as a rule, active = well fitted curve in the direction sought with a large enough effect; inconclusive = small, poorly fitted or top-dose-only effect, or another doubt; inactive = no such curve, though single readings can be large; an effect the other way counts as inactive or inconclusive.

SMILES	RE007 growth inh	TbPYK inhibitor	Cycloheximide cs	LmPK inh	FBPA Giardia inh	Shiga toxin inh
COc1cccc(OCCNc2cc(Cl)ccc2[N+](=O)[O-])c1	-5%	-2%	42*	3%	-7%	73*
O=C(Cc1csc(N2CCOCC2)n1)N/N=C/c1ccc(O)c(O)c1O	12%	-4%	9	-2%	7.9µM*	-13
CC(C)(C)OC(=O)N(CC1CCNCC1)C(=O)c1[nH]c(C(F)(F)F)nc1-c1ccccc1	-6%	5%	.	.	.	.
COc1ccc(NC(=S)NNC(=O)c2cccs2)cc1	?	-13%	27*	3%	1%	46*
COc1ccc(-n2c(/C=C/c3ccccc3F)nc3cc(OC)c(OC)cc3c2=O)cc1Cl	.	-3%	.	.	.	.
Cc1nn(-c2ccccc2)c(N)c1C(O)(CSc1nccn1C)C(F)(F)F (configuration not stated)	2%	-1%	-2	4%	-3%	-8
CCOC(=O)c1cc(-c2cccc([N+](=O)[O-])c2)n[nH]1	-8%	-8%	14	-1%	-5%	2
O=C(COc1ccc(Cl)cc1)c1ccc(O)cc1O	-10%	3%	25*	2%	-1%	69*
COc1ccc(O)c(C(=O)CC(=O)c2cccnc2)c1	-21%	-1%	.	.	.	.
Cn1cc(SCC(=O)Nc2ccc3c(c2)OCCO3)c2ccccc21	0%	?	24*	1%	-2%	63*
COc1ccc(C(=O)Nc2ccc(NC(=O)c3ccccn3)cn2)cc1	-18%	10%	11	3%	0%	78*
O=C(COC(=O)c1ccc2ncsc2c1)Nc1cc(Cl)ccc1F	?	-12%	.	.	.	.
O=C(/C=C/c1ccccc1O)c1ccco1	?	-12%	30*	-3%	2%	61*
Nn1c(SCc2cn3cc(Cl)ccc3n2)nnc1-c1ccncc1	10%	-1%	2	8%	-25%	-2
Cc1cccc(NC(=O)CSc2ncnc3nc[nH]c23)c1	-8%	-7%	-1	-1%	-5%	17
O=C(COC(=O)c1ccccc1Br)NCc1cccs1	1%	-7%	.	.	.	.
Cc1ccc(C2=NN=C(NC(=O)CSc3nncn3C)SC2)cc1	-12%	?	9	-5%	-10%	-3
COc1ccc(CNC(=O)Cn2nnc(-c3ccc(C(F)(F)F)cc3)n2)cc1	.	8%	.	.	.	.
